These results are taken from PubChem BioAssay (NCATS).

Structures are written as SMILES. Results filed as inconclusive are left out. A call without a number means that no potency is given here. Values without a mark were called inactive. The source made the active and inactive calls. Unless noted, calls come from the whole dose curve.

Chain of Nucleoprotein (Lymphocytic choriomeningitis virus (strain Armstrong)) (P09992 whole entry, looked up): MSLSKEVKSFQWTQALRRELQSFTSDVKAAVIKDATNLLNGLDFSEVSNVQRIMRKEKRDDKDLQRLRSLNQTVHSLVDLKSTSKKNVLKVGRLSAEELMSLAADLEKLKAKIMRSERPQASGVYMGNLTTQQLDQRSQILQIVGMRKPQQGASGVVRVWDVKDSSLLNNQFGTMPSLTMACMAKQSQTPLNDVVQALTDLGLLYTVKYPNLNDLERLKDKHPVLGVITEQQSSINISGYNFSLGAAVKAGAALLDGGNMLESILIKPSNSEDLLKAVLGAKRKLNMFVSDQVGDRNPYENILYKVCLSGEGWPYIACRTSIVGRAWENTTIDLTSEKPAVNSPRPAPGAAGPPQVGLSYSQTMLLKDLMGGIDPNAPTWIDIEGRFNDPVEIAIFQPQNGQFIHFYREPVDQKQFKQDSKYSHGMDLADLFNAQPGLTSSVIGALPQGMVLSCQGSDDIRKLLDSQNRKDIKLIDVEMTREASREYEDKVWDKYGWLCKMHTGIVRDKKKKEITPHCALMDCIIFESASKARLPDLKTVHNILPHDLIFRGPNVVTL

Tested on in one assay: not listed separately
Put plainly: qHTS for Inhibitors of the Functional Ribonucleoprotein Complex (vRNP) of Lymphocytic Choriomeningitis Arenaviruses (LCMV): Viability assay - alamar blue signal for LCMV Primary Screen (AID 1347085; calls by dose curve; tested in HEK293 reporter line; note: nearly all actives have a fitted effect of over 80% in size; note: potency is the fitted concentration of half-maximal effect). The conditions noted are these: alamar blue viability counter-screen, LCMV vRNP screen cells; series mostly up to 57.5 µM.
With `COCCCCC(=NOCCN)c1ccc(C(F)(F)F)cc1`, the Potency was 38.5 µM (active).
On to `C=CCNc1ncnc2ccc(Br)cc12`, for which the Potency result was “inactive”.
Still for that read-out and setting: in the case of `C=C[C@H]1CN2CC[C@@H]1C[C@@H]2[C@@H](O)c1ccnc2ccc(OC)cc12` it was “inactive”; in that of `NC[C@@H]1O[C@H](C23CC4CC(CC(C4)C2)C3)Cc2c1ccc(O)c2O`, “inactive”; in that of `CCN(CC)CCCCCCCCOC(=O)c1cc(OC)c(OC)c(OC)c1`, “inactive”.
On the same count and under the same terms, under `CN(C)CCCc1cc(C(=O)Nc2ccc(-c3ccncc3)cc2)ccc1O` stands “inactive”; under `c1ccc(C(NCCNC(c2ccccc2)c2ccccc2)c2ccccc2)cc1`, “inactive”.

A further assay addresses Nucleoprotein (Lymphocytic choriomeningitis virus (strain Armstrong)) (UniProt P09992). Put plainly: qHTS for Inhibitors of the Functional Ribonucleoprotein Complex (vRNP) of Lymphocytic Choriomeningitis Arenaviruses (LCMV): LCMV Primary Screen - GLuc reporter signal (AID 1347086). Note: nearly all actives have a fitted effect of over 70% in size. Note: potency is the fitted concentration of half-maximal effect. The conditions noted are these: LCMV minigenome vRNP cell assay, Gaussia luciferase reporter; series mostly up to 57.5 µM. Background: qHTS replaces the single test concentration by a dilution series.
As for `COc1ccc(CCC(=O)c2c(O)cc(O[C@@H]3O[C@H](CO)[C@@H](O)[C@H](O)[C@@H]3O[C@@H]3O[C@@H](C)[C@H](O)[C@@H](O)[C@@H]3O)cc2O)cc1O`, the Potency is 6.11 µM (active).
`CCNC(=O)c1cc2c(-c3cc(OCCN4CCCC4)c(Cl)cc3Cl)nc(N)nc2s1`: the Potency is 1.37 µM (active).
For the molecule `COc1ccc(-c2cc3c(C)nc(N)nc3n(C3CCC(OCCO)CC3)c2=O)cn1` (stereo not drawn), the Potency was 0.153 µM (active).
On the same count and under the same terms, in the case of `C=C1C2[C@H](OC(C)=O)[C@@H]3CC(=O)[C@]4(C)OC[C@@]3(C)[C@@]4(O)[C@@H](OC(C)=O)[C@H](OC(C)=O)[C@@]2(COC(=O)c2ccccc2)[C@@H](OC(C)=O)C[C@@H]1O` (stereo partly drawn) it was “inactive”; in that of `COc1cc(Cl)cn2c(-c3cccc(NC4CNC4)n3)cnc12`, “inactive”; in that of `COc1cc2c(cc1OC)CN(CCc1ccc(NC(=O)c3cc(OC)c(OC)cc3NC(=O)c3cnc4ccccc4c3)cc1)CC2`, “inactive”.
Consider `C=CCNc1c(O)cc2c(O)c1C[C@@H](C)C[C@H](OC)[C@@H](O)[C@@H](C)C=C(C)[C@H](OC(N)=O)[C@@H](OC)C=CC=C(C)C(=O)N2`, for which the Potency was 4.85 µM (active).
The same measure, in the same setting: in the case of `Cc1cc(OCCCS(C)(=O)=O)cc(C)c1-c1cccc(COc2ccc3c(c2)OC[C@H]3CC(=O)O)c1` it was “inactive”; in that of `C[C@]12C=CC(=O)C=C1CC[C@@H]1[C@@H]2CC[C@]2(C)C(=O)CC[C@@H]12`, “inactive”.
`CCCCCCCCCCCCCCCC(N)=O`: the activity change, negative = inhibition was -29.4% [at 5.82 µM].
As for `O=C(CCCCCCNC(=O)c1cnc(N(c2ccccc2)c2ccccc2)nc1)NO`, the Potency result is “inactive”.
On the same count and under the same terms, under `CC(=O)/C=C/C1C(C)=CCC(C)C1(C)C` (stereo not drawn) stands “inactive”.
On the same count and under the same terms, in the case of `COc1cc(C(=O)O[C@@H]2CC(C)=CC[C@@]3(C)CC[C@](O)(C(C)C)[C@H]23)ccc1O` it was “inactive”; in that of `CC(C)(C)Cn1c(N)nc2ccc(-c3[nH]c(C(C)(C)C)nc3-c3ccc(F)cc3)nc21`, “inactive”.
On the same count and under the same terms, under `CC(=O)O[C@@H]1/C=C/[C@](C)(O)C[C@@H](C)C/C=C/[C@H]2[C@H](O)C(C)=C(C)[C@H]3[C@H](Cc4ccccc4)NC(=O)[C@@]123` stands “inactive”.
For the molecule `NC(=O)c1cccc2cn(-c3ccc([C@@H]4CCCNC4)cc3)nc12`, the Potency result was “inactive”.
Still for that read-out and setting: in the case of `CC(C)(N)c1ccc(-c2nc3ccccc3nc2-c2ccccc2)cc1` it was “inactive”; in that of `Nc1ncnc2c1ncn2[C@@H]1O[C@H](CO)C[C@@H]1O`, “inactive”; in that of `CCCCCC[C@@H](O)C/C=C\CCCCCCCC(=O)O`, “inactive”.
Still for that read-out and setting: under `C=C(C)[C@@]12OC3(c4ccccc4)O[C@@H]1[C@@H]1[C@@H]4O[C@]4(CO)[C@@H](O)[C@]4(O)C(=O)C(C)=C[C@H]4[C@@]1(O3)[C@H](C)[C@H]2OC(=O)/C=C/C=C/c1ccccc1` stands “inactive”.
Consider `O=C1c2ccccc2C(=O)N1Cc1ccccc1`, for which the Potency result is “inactive”.
`CCCCC/C=C\C\C=C/C=C/C=C/[C@@H](O)[C@@H](O)CCCC(=O)O`: the activity change, negative = inhibition is -32.8% [at 0.757 µM].
Turning to `COc1c2ccoc2c(OC[C@@H](O)C(C)(C)OC)c2oc(=O)ccc12`, the Potency entry is “inactive”.
Same read-out and setting: in the case of `Cc1ncc(C[n+]2csc(CCO)c2C)c(N)n1` it was “inactive”; in that of `COc1cc(F)c(F)c(Nc2ccc(I)cc2F)c1NS(=O)(=O)C1(C[C@H](O)CO)CC1`, “inactive”; in that of `COc1ccc(-c2cc3nccn3c(Nc3ncccc3C(N)=O)n2)cc1OC`, “inactive”.
The same measure, in the same setting: under `Cc1ccc(NC(=O)Nc2cc(C(F)(F)F)ccc2F)cc1Nc1ccc2c(c1)NC(=O)C2=Cc1ccc[nH]1` stands 27.3 µM (active); under `COc1cccc2c1cc([N+](=O)[O-])c1c(C(=O)O)cc3c(c12)OCO3`, “inactive”.
Same read-out and setting: under `CC(C)(C)NC(=O)[C@H]1CN(Cc2cccnc2)CCN1C[C@@H](O)C[C@@H](Cc1ccccc1)C(=O)N[C@H]1c2ccccc2C[C@H]1O` stands “inactive”; under `O=C1NC(=O)C(c2cnc3ccccn23)=C1c1cn2c3c(cccc13)CN(C(=O)N1CCOCC1)CC2`, “inactive”.
For `CC#CCn1c(N2CCC[C@@H](N)C2)nc2c1c(=O)n(Cc1nc(C)c3ccccc3n1)c(=O)n2C`, the Potency entry was “inactive”.
Turning to `COc1cc2ncn(-c3cc(OCc4ccccc4S(C)(=O)=O)c(C#N)s3)c2cc1OC`, the Potency result was “inactive”.
The same measure, in the same setting: in the case of `NC(=O)c1c[nH]c2ccccc12` it was “inactive”.

Tested on in another assay: not listed separately
Put plainly: Primary qHTS for Huh7 cytotoxicity: counterscreen for inhibitors of MERS-S pseudotyped particle cell entry (AID 1479147). To be noted: cell viability read-out; series mostly up to 57.1 µM.
Turning to `CCCCCC[C@@H](O)C/C=C\CCCCCCCC(=O)O`, the result was inactive.
Same read-out and setting: in the case of `Cc1ncc(C[n+]2csc(CCO)c2C)c(N)n1` it was “inactive”.
Still for that read-out and setting: under `CC#CCn1c(N2CCC[C@@H](N)C2)nc2c1c(=O)n(Cc1nc(C)c3ccccc3n1)c(=O)n2C` stands “inactive”.
